Results on 17 compounds are retold here after PubChem BioAssay.

SMILES strings stand for the structures.

Test [1] deals with Human papillomavirus type 1a protein E7 (residues 44-93). Description: HPV1a E7 fragment binders on microarrays, primary screen, biochemical, small-molecule microarray, residues 44-93, 635 nm fluorescence (AID 1108).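 Further: E7 fragment applied at 1 µg/mL in TBST for 1 h at 4 C; score combines spot fluorescence with its signal to noise ratio.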 The settings on record: small-molecule microarray binding, fluorescence 635 nm; higher = more signal.
Test [2] in a line: modulators of HCV replicon luciferase signal, primary screen, HCV replication inhibitor project, Huh7 cells, luciferase reporter (AID 1109).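 Further: huh7 hepatoma cells harbouring a luciferase neomycin HCV replicon reporter; luciferase luminescence as measure of HCV replicon replication; test concentration not given here.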 The conditions noted are these: 48 h, higher = more signal. (Replicon systems follow genome replication, usually without infectious particles.)
Test [3] concerns the target Left-right determination factor 2 (Homo sapiens) (UniProt O00292). Description: LEFTY2 binders on small-molecule microarrays, primary screen, biochemical, small-molecule microarray, 635 nm fluorescence scan (AID 1110). The conditions noted are these: LEFTY2 binding, higher = more signal.
Test [4] deals with Calmodulin-1 (Homo sapiens) (UniProt P0DP23). Description: CALM1 binders on microarrays, EGTA buffer, profiling panel, biochemical, small-molecule microarray, Cy5-labelled CALM1 (AID 1111).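 Further: labelled calmodulin applied in Tris saline Tween buffer holding calcium plus EGTA and DTT.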 The settings on record: Cy5-CALM1 binding fluorescence, higher = more signal.
Test [5] has the same target. Description: calcium-bound CALM1 binders on microarrays, profiling panel, artefact control for SMM control-protein annotation, biochemical, small-molecule microarray, Cy5-labelled CALM1, plus calcium (AID 1112).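 Further: score merges spot fluorescence with signal to noise from triplicate slides.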 The settings on record: Cy5-CALM1 binding fluorescence, higher = more signal.
A short description of test [6]: small-molecule microarray binders of probe aWnt5a, primary screen, biochemical, biotinylated probe, 635/667 nm fluorescence (AID 1113).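 Further: score merges 667 nm fluorescence intensity with signal-to-noise per printed feature.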 The settings on record: higher = more signal.
Test [7] is described as follows: small-molecule microarray binders of probe aShh, primary screen, biochemical, biotinylated probe, 635/667 nm fluorescence (AID 1114).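 Further: probe is biotin-labelled aShh protein from a stem cell growth factor screen; measures binding of labelled protein to compounds printed on the slide; score merges feature fluorescence at 667 nm with signal-to-noise.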 The settings on record: higher = more signal.
The nature of test [8]: small-molecule microarray binders of probe aNog, primary screen, biochemical, biotinylated probe, 635/667 nm fluorescence (AID 1115).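 Further: probe is biotinylated aNog protein used at 0.15 µg/mL for 1 h at 4 C; z-score combines 667 nm fluorescence of each spot with its signal to noise.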 The settings on record: higher = more signal.
In test [9] the target is Torsin-1A-interacting protein 1 (Homo sapiens) (UniProt Q5JTV8). In words: LAP1 binders from COS7 cell lysate, primary screen, small-molecule microarray, 635/667 nm fluorescence (AID 1116). The settings on record: COS7-hLAP1 lysate binding, 635 nm fluorescence, higher = more signal.
Sequence of Torsin-1A-interacting protein 1 (Homo sapiens) (Q5JTV8 whole entry, looked up): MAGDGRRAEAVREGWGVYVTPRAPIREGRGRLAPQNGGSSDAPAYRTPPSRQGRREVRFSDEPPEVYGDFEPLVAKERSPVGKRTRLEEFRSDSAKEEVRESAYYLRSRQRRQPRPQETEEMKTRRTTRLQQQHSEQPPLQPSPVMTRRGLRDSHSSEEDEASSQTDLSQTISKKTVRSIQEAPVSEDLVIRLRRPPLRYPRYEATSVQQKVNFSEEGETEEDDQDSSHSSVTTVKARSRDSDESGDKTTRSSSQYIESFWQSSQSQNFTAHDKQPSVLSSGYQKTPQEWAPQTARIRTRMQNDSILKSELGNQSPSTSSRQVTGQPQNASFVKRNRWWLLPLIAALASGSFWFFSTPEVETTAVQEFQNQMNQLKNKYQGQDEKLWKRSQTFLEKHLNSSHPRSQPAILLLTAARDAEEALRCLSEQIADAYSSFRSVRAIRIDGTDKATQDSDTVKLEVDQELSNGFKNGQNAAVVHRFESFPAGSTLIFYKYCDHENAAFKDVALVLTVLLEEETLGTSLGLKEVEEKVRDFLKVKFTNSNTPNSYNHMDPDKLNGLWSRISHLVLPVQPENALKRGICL
The target of test [10] is Alpha-bungarotoxin (Bungarus multicinctus) (UniProt P60615). Description: alpha-bungarotoxin binders on microarray, profiling panel, artefact control for SMM control protein annotation, biochemical, small-molecule microarray, Alexa647 label, 635/667 nm fluorescence (AID 1117). The settings on record: alpha-BTX-A647 binding fluorescence, higher = more signal.
Sequence of Alpha-bungarotoxin (Bungarus multicinctus) (P60615 whole entry, looked up): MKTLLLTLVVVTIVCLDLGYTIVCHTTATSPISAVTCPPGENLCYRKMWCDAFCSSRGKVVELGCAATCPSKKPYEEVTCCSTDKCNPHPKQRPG

Sequence of Left-right determination factor 2 (Homo sapiens) (O00292 whole entry, looked up): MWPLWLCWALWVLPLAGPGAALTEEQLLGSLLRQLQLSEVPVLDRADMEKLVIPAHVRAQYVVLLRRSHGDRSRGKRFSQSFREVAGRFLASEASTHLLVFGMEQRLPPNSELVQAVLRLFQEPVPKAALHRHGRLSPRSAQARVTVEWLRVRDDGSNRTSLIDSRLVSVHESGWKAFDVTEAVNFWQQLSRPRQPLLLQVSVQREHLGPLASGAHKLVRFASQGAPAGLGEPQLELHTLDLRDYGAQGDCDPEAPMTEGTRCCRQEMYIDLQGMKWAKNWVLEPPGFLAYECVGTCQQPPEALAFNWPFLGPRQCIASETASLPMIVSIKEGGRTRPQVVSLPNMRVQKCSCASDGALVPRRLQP

In the case of `O=C1O[C@@H](c2ccccc2)[C@@H](c2ccccc2)N2[C@@H](c3ccc(O)cc3)[C@]3(C(=O)Nc4ccc(C#CCCO)cc43)[C@@H](C(=O)N3CCCCCCC3)[C@H]12`, the composite z-score in test [1] is 0.777; in test [3], 0.51; in [4], 2.37; in test [5] it was 1.05; in [6], 0.861; in [7] it was -0.116. Moreover, the composite z-score came out at 2.68 in test [8], 3.66 in [9] and 2.14 in [10]. Moreover, in test [2], the z-score is -1.18.
Regarding `C=CCC(OC(C)=O)[C@@H]1[C@@H](N(Cc2cc3ccccc3o2)C(=O)c2cccc3ccccc23)c2cc(OCCCO)ccc2N1C(=O)Cc1ccc2ccccc2c1` (stereo not given in full), the composite z-score in [1] is 0.0073; in test [3], -0.31; in test [4] it was 0.191; in test [5], 0.223; in test [6], -0.124; in test [7], 0.0711. The composite z-score in test [8] was -0.366; in [9], -0.089; in test [10], 0.474. For the same compound, the z-score in test [2] was -0.751.
For the compound `Cc1ccc(N2C(=O)c3ccccc3[C@@H](C(=O)NC(C)C)[C@@H]2c2ccc(CO)cc2)nc1`, the composite z-score in test [1] is -0.191; in [3], 0.0413; in test [4], -0.973; in test [5], -0.754; in [6], 0.0101; in test [7], -0.291. Besides, the composite z-score was -0.493 in [8], 2.09 in test [9] and -0.719 in test [10]. In test [2], this compound came in with a z-score of -0.301.
Turning to `COc1ccc([Si](C)(C)[C@@H]2[C@@H](CCn3cc([C@H](O)c4ccccc4)nn3)O[C@]3(C(=O)N(C)c4ccccc43)[C@H]2C)cc1`, the composite z-score in test [1] is -0.0859; in [3], 0.0661; in test [4] it was -0.069; in [5] it was -0.288; in test [6], -0.197; in test [7], -0.0769. Also, the values for the composite z-score in test [8], in test [9] and in test [10] were -0.223, -0.173 and 0.0489, respectively. The compound also returned a z-score in test [2] of -2.32.
Take `C=C(COC)/C(=C/C[C@H](OC(C)=O)c1ccccc1OCCO)c1cnc2ccccc2c1`: the composite z-score in [1] was 1.29; in [3] it was 0.425; in test [4] it was 0.177; in [5], -0.173; in [6], -0.0944; in [7], 0.0756. For the same compound, the figures for the composite z-score in [8], in [9] and in test [10] were 0.226, -0.0998 and 0.625, respectively. In addition, in test [2], the z-score was -1.57.
Turning to `O=c1cccc(-c2ccc3ccccc3c2)o1`, the composite z-score in test [1] was -0.0853; in test [3], -0.135; in test [4], -0.545; in test [5] it was 0.03; in [6] it was -0.184; in test [7], -0.136. In addition, the composite z-score was -0.219 in [8], 0.407 in test [9] and 0.687 in test [10]. For the same compound, the z-score in [2] was found to be 0.0929.
`C=C[C@H](OC)[C@@H](OC(=O)Nc1ccc(SC)cc1)c1ccc(OCCO)cc1`: the composite z-score in test [1] is 1.03; in [3], 0.105; in [4] it was 0.0629; in [5], 0.362; in test [6] it was 0.0433; in test [7], -0.0035. Further, the composite z-score stood at 0.375 in test [8], 1.35 in [9] and 1.62 in [10]. Also, the z-score in test [2] was 2.8.
With `O=C1OCC=C[C@H]2OC34C=CCN(c5ccc(Cl)cc5)C(=O)[C@H]3N(CCCO)C(=O)[C@@H]4[C@@H]12` (stereo not given in full), the composite z-score in test [1] is -0.0068; in [3], -0.59; in test [4] it was -0.268; in test [5] it was 0.954; in test [6], -0.15; in test [7], -0.0769. Also, the figures for the composite z-score in [8], in test [9] and in [10] were -0.345, -0.0862 and -0.43, respectively. In addition, the z-score in test [2] is -0.483.
With `COC(=O)[C@@]1(Cc2ccc(OC)cc2)[C@H]2c3cc(C(=O)N4CCCC4)n(CCN4CCOCC4)c3C[C@H]2CN1C(=O)c1ccccc1`, the composite z-score in test [1] amounted to 1.04; in test [3], 0.285; in test [4] it was 1.55; in test [5], 1.21; in test [6], 1.19; in test [7] it was 2.65. Besides, the composite z-score in test [8] came out at 2.75; in test [9], 0.934; in test [10] it was 0.609. In test [2], this compound returned a z-score of -0.882.
As for `C[C@H]1C2[C@H](Cc3ccccc3)NC(=O)[C@]23C(=O)N[C@H](Cc2ccccc2)C(=O)N[C@H](Cc2ccccc2)C(=O)NC/C=C/CCC/C=C/C3[C@@H]2O[C@]12C` (stereo not given in full), the composite z-score in test [1] is 1.39; in test [3], -0.0974; in test [4], -0.343; in [5], -1.28; in test [6] it was -0.124; in [7], -0.123. Moreover, the composite z-score in test [8] was -0.0662; in [9], -0.564; in test [10], 0.617. This compound registered a z-score in test [2] of 0.554.
For `C=CC[C@@]1(C(=O)OC)N=C(c2ccc(OCCCO)cc2)O[C@@H]1c1ccccc1CN=[N+]=[N-]`, the composite z-score in [1] was 1.14; in [3], -0.0045; in [4] it was -0.517; in test [5] it was -0.896; in test [6] it was -0.144; in test [7], -0.0553. The composite z-score in test [8] was -0.24; in test [9] it was 0.798; in test [10], 0.389. This compound showed a z-score in test [2] of -2.02.
As for `C=CC[C@@]1(C(=O)NCCN2CCOCC2)N=C(c2ccc(OCCCO)cc2)O[C@@H]1c1ccccc1CN=[N+]=[N-]`, the composite z-score was 0.947 in [1]; -0.325 in test [3]; 1.42 in [4]; 0.555 in [5]; -0.154 in [6]; 0.0822 in test [7]. For the same compound, the composite z-score in [8] worked out at 0.104; in test [9], 1.77; in test [10], 0.604. For the same compound, in [2], the z-score is -1.74.
Consider `O=C1C2C=CC(C(O)CCc3ccccc3)N(Nc3ccccc3)C2C(=O)N1c1ccccc1` (stereo not given), for which the composite z-score in [1] was 0.0852; in test [3], -0.231; in [4] it was 2.65; in [5], 1.4; in [6] it was 0.0797; in test [7], 0.382. For the same compound, the composite z-score stood at 1.11 in test [8], 2.2 in [9] and 3.09 in [10]. Moreover, in test [2], the z-score amounted to 0.123.
Consider `O=c1cccc(-c2ccccc2)o1`, for which the composite z-score in test [1] is -0.815; in test [3] it was -0.491; in test [4], -0.604; in test [5], -0.108; in test [6] it was -0.0863; in test [7], 0.0141. The composite z-score in test [8] is -0.295; in [9] it was -0.0971; in [10], -0.0278. Further, the z-score in test [2] was -0.144.
Regarding `CCOC(=O)C1=CC[C@@H](c2ccccc2)N(S(=O)(=O)c2ccc(C)cc2)[C@H]1c1ccc(C#N)cc1`, the composite z-score in test [1] was 1.2; in test [3], -0.266; in test [4] it was 1.95; in test [5], 1; in test [6] it was -0.0236; in [7], 0.385. Also, the results for the composite z-score in [8], in test [9] and in test [10] were 0.621, 1.48 and 1.84, respectively. Besides, in test [2], the z-score was -2.11.
For the compound `O=C1NC(=O)C2C1C=CC(C(O)c1cccs1)N2Nc1ccccn1` (stereo not given), the composite z-score in test [1] is 0.348; in test [3] it was 0.451; in [4], 0.0761; in test [5], -0.576; in test [6], -0.096; in [7], -0.214. For the same compound, the composite z-score in [8] worked out at 0.0516; in [9], 1.32; in [10], 1.19. The z-score in test [2] turned out to be 0.755.
With `COC(=O)[C@@]1(Cc2ccc(F)cc2)[C@H]2c3cc(C(=O)N4CCCC4)n(Cc4ccc(Cl)c(C(F)(F)F)c4)c3C[C@H]2CN1C(=O)c1ccccc1`, the composite z-score is 1.37 in test [1]; 0.04 in test [3]; 2.51 in [4]; 1.42 in test [5]; 0.963 in test [6]; 2.64 in test [7]. For the same compound, the composite z-score in test [8] is 1.16; in [9], 1.68; in test [10], 1.57. In addition, in test [2], the z-score was -2.42.
